Screening data from PubChem.
Compounds with a hit are over-represented: about 21% of the library has one in this group of screens.
Shiga toxin inh – blocks Shiga toxin action in Vero cells; Vero cells, Shiga toxin protein synthesis inhibition reporter; AID 2315; inhibition, % at 38.7 µM; actives 9.2% (n = 290,000); in the data active means inhibition mostly above about 28%, no sharp cut-off; inactive means mostly below about 43%; further: 0% is about no effect
SARS PLpro yeast – SARS-CoV PLP inhibition in yeast; actives 0.19% (n = 330,000); AID 485353; Potency, µM (doses to about 32.9 µM), for inactives: top-dose activity, positive = growth rescue, usual class: activators; S. cerevisiae expressing SARS-CoV PLpro, growth rescue; further: potency means the concentration at half of the fitted maximal effect; 0% is about no effect; nearly all actives have a fitted effect of over 55% in size
Pf growth 96h – P. falciparum growth inhibition at 96 hour, primary screen for plastid delayed-death inhibitors. P. falciparum luciferase reporter growth, 96 h. Potency, µM (top dose mostly 28.7 µM), for inactives: top-dose activity change, negative = inhibition, actives largely listed as inhibitors. actives 6.9% (n = 320,000); active means well fitted inhibition curve with a large enough effect; inconclusive means small, poorly fitted or top-dose-only effect, or another doubt; inactive means no such curve, though single readings can be large or run the other way; further: potency means the concentration at half of the fitted maximal effect; on the % scale 0 is the no-effect control and ±100 the full control effect
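Luminescence readout: decreased luciferase signal marks inhibited growth of reporter-expressing P. falciparum in infected red cells (2% hematocrit, 0.05% parasitemia final), exposed to compound two generations (96 h, 37 C, 5% CO2).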
NS1 inh – blocks influenza NS1 protein function | Potency, µM (series often up to 46.1 µM), for inactives: at the highest dose activity, positive = more growth | actives 0.4% (n = 270,000) | AID 2326; further: potency means the concentration at half of the fitted maximal effect; actives are rising curves; nearly all actives have a fitted effect of over 50% in size
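Growth recovery, yeast-based: influenza A NS1 expressed in S. cerevisiae causes slow growth, and suppressors are detected by OD600. The parent strain without NS1 is used as positive control.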
Pf growth 48h – inhibits P. falciparum growth in the first generation, 48 h. P. falciparum luciferase growth in erythrocytes, 48 h. actives 5.9% (n = 310,000). Potency, µM (doses to about 28.7 µM), inactives show at the highest dose activity change, negative = inhibition, actives largely listed as inhibitors; active means well fitted inhibition curve with a large enough effect; inconclusive means small, poorly fitted or top-dose-only effect, or another doubt; inactive means no such curve, though single readings can be large or run the other way; further: potency means the concentration at half of the fitted maximal effect; on the % scale 0 is the no-effect control and ±100 the full control effect
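Read-out is firefly luciferase luminescence from an integrated reporter in P. falciparum, so falling signal marks reduced parasite growth. Infected erythrocytes were at 2% hematocrit and 0.1% parasitemia (final) in Albumax-supplemented RPMI 1640.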
CHX counter – counter-screen hit for Shiga toxin inhibitors, cycloheximide. cell reporter, cycloheximide protein synthesis inhibition counterscreen. max response, %. actives 12% (n = 300,000); in the data active means max response mostly above about 13%, no sharp cut-off; inactive means mostly below about 14%; further: read at 38.3 µM for the half of the compounds with a filed dose; 0% is about no effect
The depositor's hits bear a star; [ ] = another dose, or the depositor's remark. Unless noted, the call rests on the fitted dose curve.

For O=C(O)C(=Cc1ccnc2ccccc12)C(=O)O the results were NS1 inh -3.1%.
COc1ccc(C=NNC(=O)c2ccccc2OCc2ccc(F)cc2)c(OC)c1 was read as SARS PLpro yeast -2.1%.
For O=C(Nc1ccc(Cl)cc1Cl)c1cc2ccccc2o1 the results were Shiga toxin inh 57.5*, SARS PLpro yeast 24.8%, Pf growth 96h -3.5%, NS1 inh 6.6%, Pf growth 48h 391.5% and CHX counter 51.3*.
Clc1ccc(/C=C/c2nc3ccccc3[nH]2)cc1 was read as Shiga toxin inh -11.6, SARS PLpro yeast -28.4%, Pf growth 96h -53.8%, NS1 inh -60.7%, Pf growth 48h -85.4% and CHX counter 7.5.
Screening CC(=O)Nc1nc(C2COc3ccccc3O2)cs1 (configuration not stated) returned Shiga toxin inh 49.5*, SARS PLpro yeast -8.4%, Pf growth 96h 239.4%, NS1 inh 1.6%, Pf growth 48h 183.7% and CHX counter 32.5*.
Screening COc1ccc2c(CC(=O)Nc3ccc(OC)c(NS(=O)(=O)c4ccc(F)cc4)c3)coc2c1 returned Shiga toxin inh 13.2, SARS PLpro yeast -0.7%, Pf growth 96h 14.7µM*, NS1 inh 4.9%, Pf growth 48h inconclusive and CHX counter 4.7.
`O=C(N1CCOCC1)N1CCN(S(=O)(=O)N2CCCCC2)CC1` gave Shiga toxin inh -4.1, SARS PLpro yeast 6.5%, Pf growth 96h 4.15µM*, NS1 inh -1.6%, Pf growth 48h 12.4% and CHX counter -1.0.
`O=C(Nc1ccc(N2CCOCC2)cc1)Nc1cnsn1` gave Shiga toxin inh 34.1*, SARS PLpro yeast -1.4%, Pf growth 96h 2.5%, NS1 inh 1.9%, Pf growth 48h 97.2% and CHX counter 44.3*.
O=C(CCl)Nc1ncc(S(=O)(=O)c2ccc([N+](=O)[O-])cc2)s1 was read as SARS PLpro yeast -0.1%.
For CC(C)c1ccc(/C=N/n2nnnc2Nc2ccccc2)cc1 the results were Shiga toxin inh -16.1, SARS PLpro yeast 4.4%, NS1 inh -4.8%, Pf growth 48h 6.9% and CHX counter -1.6.
Cc1cccc(NC(=O)c2cc3ccccc3oc2=O)c1 was read as SARS PLpro yeast 8.0%, Pf growth 96h -24.9%, NS1 inh -0.2%, Pf growth 48h 219.5% and CHX counter 41.2*.
CCOc1ccc(NC(=O)C(=O)NCCN2CCN(S(=O)(=O)c3ccc(C)cc3)CC2)cc1 was read as Shiga toxin inh -5.8, SARS PLpro yeast -1.6%, Pf growth 96h 41.0%, NS1 inh 1.1%, Pf growth 48h -28.1% and CHX counter -3.3.
Screening COc1ccccc1/C=N/NC(=O)c1cc2c(ccc3ccccc32)o1 returned Shiga toxin inh -12.1, SARS PLpro yeast -7.4%, Pf growth 96h 1.8%, NS1 inh 6.2%, Pf growth 48h -0.5% and CHX counter 1.4.
S=C1SCN(Cc2ccco2)CN1Cc1ccco1 was read as Shiga toxin inh -5.5, SARS PLpro yeast -6.7%, Pf growth 96h 4.65µM*, NS1 inh -63.8%, Pf growth 48h inconclusive and CHX counter 1.1.
For Cc1c(C(=O)NCCCN2CCCC2=O)oc2ccc(S(=O)(=O)N3CCOCC3)cc12 the results were Shiga toxin inh -4.1, SARS PLpro yeast -0.1%, NS1 inh -18.4%, Pf growth 48h -14.2% and CHX counter -1.4.
COc1ccc(/C=C/c2cccc[n+]2C)c(O)c1 was read as Shiga toxin inh -8.6, SARS PLpro yeast 13.3%, Pf growth 96h 186.9%, NS1 inh -3.7%, Pf growth 48h inconclusive and CHX counter 5.3.
Screening O=C(NC1CCCCCC1)c1cc(S(=O)(=O)N2CCCCC2)ccc1N1CCOCC1 returned Shiga toxin inh -1.8, SARS PLpro yeast 0.3%, Pf growth 96h inconclusive, Pf growth 48h 11.7µM* and CHX counter 15.2.
For CCCCSc1nnc(-c2ccc(NC(=O)CCc3ccccc3)cc2)n1C the results were Shiga toxin inh -9.8, SARS PLpro yeast 8.2%, Pf growth 96h 11.7µM*, NS1 inh 5.0%, Pf growth 48h inconclusive and CHX counter -2.2.
Screening Cc1ccc(NC(=O)CSc2n[nH]c(-c3ccco3)n2)cc1 returned Shiga toxin inh 45.4, SARS PLpro yeast -1.5%, Pf growth 96h 5.0%, NS1 inh 2.2%, Pf growth 48h 11.4% and CHX counter 28.5*.
For Cc1ccccc1CC1(CO)CCCN(C(=O)c2ccc3ncccc3c2)C1 (configuration not stated) the results were Shiga toxin inh -11.8, SARS PLpro yeast -0.5%, Pf growth 96h inconclusive, NS1 inh -7.2%, Pf growth 48h -20.1% and CHX counter 7.6.
NC(=O)CSc1nnc2ccc(-c3ccc(F)cc3)nn12 was read as Shiga toxin inh -7.4, SARS PLpro yeast -0.4%, Pf growth 96h 65.1%[1.15 µM], NS1 inh 6.0%, Pf growth 48h 26.2% and CHX counter 6.7.
Screening COCC1CCCCN1Cc1cn[nH]c1-c1ccc2cc(OC)ccc2c1 (configuration not stated) returned Shiga toxin inh 31.6*, SARS PLpro yeast -0.1%, Pf growth 96h -28.1%, NS1 inh 2.5%, Pf growth 48h -6.3% and CHX counter 19.3*.
For Cc1nc([N+](=O)[O-])cn1CC(=O)Nc1ccc([N+](=O)[O-])cc1 the results were Shiga toxin inh -4.1, SARS PLpro yeast 14.1%, Pf growth 96h inconclusive, NS1 inh 8.1%, Pf growth 48h -14.2% and CHX counter -6.0.
`COc1ccc(C)c2sc(=NC(=O)c3ccccc3)n(C)c12` gave Shiga toxin inh 69.3*, SARS PLpro yeast -1.1%, Pf growth 96h 260.5%, NS1 inh -0.6%, Pf growth 48h 180.6% and CHX counter 18.4*.
For C=CCNC(=O)c1ccc(CN2CCC(Cc3ccccc3)CC2)cc1 the results were Shiga toxin inh -11.7, SARS PLpro yeast -3.5%, Pf growth 96h -15.3%, NS1 inh 1.3%, Pf growth 48h 10.4µM* and CHX counter 1.2.
Cc1ccc2nc(NC(=S)NC(=O)c3cccs3)sc2c1 was read as Shiga toxin inh 102.0*, SARS PLpro yeast inconclusive, Pf growth 96h -54.7%, NS1 inh -7.4%, Pf growth 48h 97.4% and CHX counter 47.5*.
Screening COc1ccc2[nH]c(C(=O)N/N=C/c3ccc(O)cc3O)cc2c1 returned Shiga toxin inh 17.2, SARS PLpro yeast inconclusive, Pf growth 96h inconclusive, NS1 inh -0.3%, Pf growth 48h 6.57µM* and CHX counter 7.9.
